Screening results deposited in PubChem by National Center for Advancing Translational Sciences (NCATS).
Shown are actives, neighbours in structure and some others; about 2.4% of the full set was active somewhere.
ALOX12 inh = blocks human arachidonate 12S-lipoxygenase; purified 12hLO, xylenol orange hydroperoxide absorbance; Potency, µM (titrated, usually from 108 µM), for the others: at the highest dose activity change, negative = inhibition, most hits filed as inhibitors; 580,000 compounds, 1.1% hits; AID 1671190; further: on the % scale 0 is the no-effect control and ±100 the full control effect
Target sequence (P18054 whole entry, looked up): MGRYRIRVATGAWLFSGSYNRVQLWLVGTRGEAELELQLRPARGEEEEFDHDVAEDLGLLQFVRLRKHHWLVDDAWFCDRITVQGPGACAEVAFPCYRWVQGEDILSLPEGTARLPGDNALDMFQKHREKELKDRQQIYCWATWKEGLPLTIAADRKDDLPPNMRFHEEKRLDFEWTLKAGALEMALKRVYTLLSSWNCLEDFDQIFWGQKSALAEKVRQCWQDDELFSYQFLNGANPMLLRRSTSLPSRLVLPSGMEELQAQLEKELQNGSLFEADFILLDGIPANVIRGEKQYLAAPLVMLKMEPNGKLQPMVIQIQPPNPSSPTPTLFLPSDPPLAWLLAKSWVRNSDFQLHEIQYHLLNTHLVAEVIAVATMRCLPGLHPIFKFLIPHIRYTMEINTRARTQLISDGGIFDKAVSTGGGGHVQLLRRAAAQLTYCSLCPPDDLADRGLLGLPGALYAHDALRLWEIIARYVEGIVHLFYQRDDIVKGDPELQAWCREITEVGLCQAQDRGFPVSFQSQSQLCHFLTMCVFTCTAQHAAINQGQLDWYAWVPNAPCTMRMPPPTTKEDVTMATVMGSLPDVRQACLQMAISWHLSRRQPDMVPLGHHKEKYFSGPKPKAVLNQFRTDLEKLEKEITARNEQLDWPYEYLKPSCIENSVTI
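Purified human 12hLO (150 nM final) in 25 mM Hepes, 0.01% Triton X-100, pH 7.0 was preincubated 15 min at room temperature with compound. Then 40 uM arachidonic acid was added, 30 min. Hydroperoxide was read by Fe-XO absorbance ratio 573/405 nm.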
TSG101-PTAP inh = blocks PTAP/TSG101 interaction to inhibit HIV-1 budding | Q99816 | Fluorescence polarization, FITC-PTAP peptide / Tsg101 binding | Potency, µM (titrated, usually from 115 µM), for the others: top-dose activity change, negative = inhibition, actives largely listed as inhibitors | 340,000 tested, under 10 active | AID 493005; active means well fitted inhibition curve with a large enough effect in the main read-out, with a control signal flat, not every such curve was filed as active; inconclusive means small, poorly fitted or top-dose-only effect, or effect the other way, or a change in a side signal; inactive means no such curve, though single readings can be large or run the other way; further: % of control where 0% means no effect
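Steps: Tsg101 binding domain dispensed (10 uM final), compounds pinned in DMSO, FITC-labeled PTAP-motif peptide added (50 nM final); after 20 min binding at room temperature, polarization measured.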
Rango release inh = inhibitors of RanGTP-induced Rango-importin beta complex dissociation | 340,000 compounds, 0.071% hits | AID 540253 | Potency, µM (highest dose often 46.1 µM), for inactives: at the highest dose activity change, negative = inhibition | Biochemical FRET Rango-importin beta, RanGTP-induced dissociation | O95149+P62826; calls by dose curve; further: % of control where 0% means no effect; nearly all actives have a fitted effect of over 45% in size
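Rango (0.1 uM)–importin beta (0.25 uM) complex; RanGTP-RCC1 trigger; 45 min RT; CFP/YFP FRET read.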
Rango-impB inh = Rango-importin beta binding inhibition | Potency, µM (titrated, usually from 92.2 µM), for inactives: at the top dose inhibition of complex formation | Rango CFP/YFP FRET sensor + importin beta, 45 min | Q14974 | 340,000 compounds, 0.031% hits | AID 540263; calls by dose curve;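 further: 0% = DMSO wells and 100% = buffer wells lacking importin beta; nearly all actives have a fitted effect of over 15% in size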
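FRET biosensor (snurportin 1 IBB flanked by EYFP and cerulean), 50 nM, with compound 5 min, then 0.125 microM importin beta in PBS, 1 mM DTT, 0.02% Tween-20, 0.1% BSA. CFP/YFP ratio read after 45 min at room temperature; pre-read flags interference.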
ClpP mod = qHTS Assay for Activators of ClpP | Potency, µM (titrated, usually from 57.5 µM), for the others: at the top dose activity change, negative = active | 340,000 compounds, 1.9% hits | purified B. subtilis ClpP, FRET peptide cleavage, 20 min | ATP-dependent Clp protease proteolytic subunit (Bacillus subtilis (strain 168)), P80244; active means well fitted falling curve with a large enough effect; inconclusive means small, poorly fitted or top-dose-only effect; inactive means no such curve, though single readings can be large or run the other way; further: the source files actives as falling curves though it sought activators and does not explain the sign; nearly all actives have a fitted effect of over 65% in size
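Buffer: 100 mM Tris/HCl pH8, 100 mM KCl, 0.05% low protease BSA, 2.5% glycerol, 0.01% Tween-20. ClpP 10 microg/mL final; 20 min RT; delta FRET normalized to ADEP and DMSO controls.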
TDP1 block = blocks human tyrosyl-DNA phosphodiesterase 1; recombinant TDP1, AlphaScreen DNA substrate cleavage; Potency, µM (highest dose often 130 µM), for inactives: top-dose activity change, negative = inhibition, hits mostly inhibitors; 350,000 compounds, 0.28% hits; Q9NUW8; AID 485290; further: on the % scale 0 is the no-effect control and ±100 the full control effect; nearly all actives have a fitted effect of over 40% in size
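Recombinant human Tdp1 (E. coli-expressed, 1 nM final) preincubated with compounds 15 min at room temperature, then 5'-biotin/3'-phosphotyrosine-FITC DNA substrate (15 nM final) added for 5 min. AlphaScreen beads (10 ug/ml final) added 10 min; cleavage lowers signal.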
ClpP inh valid = Bacillus subtilis ClpP inhibition, validated hit; 470 compounds, 40% hits; shares compounds with ClpP mod; Potency, µM (top dose mostly 57.5 µM), inactives show at the highest dose activity change, negative = inhibition, usual class: inhibitors; purified B. subtilis ClpP, FRET-FV substrate cleavage, 20 min; further: on the % scale 0 is the no-effect control and ±100 the full control effect; nearly all actives have a fitted effect of over 70% in size
* hit, by the source's call; ? = inconclusive; . = no result shown; [ ] = dose if it differs, or a comment. Unless noted, the call rests on the fitted dose curve; in most records, active means well fitted curve in the direction sought with a large enough effect; inconclusive means small, poorly fitted or top-dose-only effect, or another doubt; inactive means no such curve, though single readings can be large; an effect the other way counts as inactive or inconclusive. Potency means the concentration at half of the fitted maximal effect.

SMILES	ALOX12 inh	TSG101-PTAP inh	Rango release inh	Rango-impB inh	ClpP mod	TDP1 block	ClpP inh valid
COc1ccc(NC(=S)N/N=C2/CCCc3c(C)cc(C)cc32)cc1	0%	-3%	8%	2%	-1%	-4%	.
COC(=O)NN=C1CCC(c2ccccc2)CC1 (configuration not stated)	489%	2%	5%	-1%	0%	2%	.
COC(=O)c1ccc(Oc2c(C)oc3cc(OC(=O)N4CCOCC4)ccc3c2=O)cc1	4%	.	.	.	.	.	.
Brc1ccc(-c2nnc(-c3ccco3)o2)cc1	0%	0%	3%	-5%	37%	5%	.
COc1cc(/C=N/Nc2nncn2N)ccc1OCc1c(C)no[n+]1[O-]	?	-6%	6%	3%	0%	0%	.
COc1ccc(-c2noc([C@@H]3C[C@H](NS(=O)(=O)c4ccc(F)cc4)CN3C)n2)cc1	-2%[176 µM]	.	.	.	.	.	.
COc1cccc(COc2ccc3c(=O)c(Oc4ccccc4OC)coc3c2)c1	21%	.	.	.	.	.	.
c1nc2n(n1)C1=C(CCCC1)C1(CCCCC1)N2	2%	0%	37%	1%	10µM*	3%	-1%
CC1(C(=O)N(CC(=O)NC2CCCC2)Cc2ccco2)CC(=O)N=C2C=CC=CN21 (configuration not stated)	2%	-2%	-7%	5%	3.2µM*	5%	17µM*
O=C(c1ccncc1)N1CCN(S(=O)(=O)c2cccc(F)c2)CC1	?	.	7%	1%	-1%	4%	.
COc1ccccc1-c1nc(Cn2nc(C)c3c(C)onc3c2=O)c(C)o1	7%	.	.	.	.	.	.
Cc1ccc2nc(C)c(C(=O)N3CCN(S(=O)(=O)c4cc(F)ccc4F)CC3)cc2c1	-7%	.	.	.	.	.	.
CCOC(=O)c1cc2n(n1)CC(C)(C(=O)NCCC(C)C)N(c1cccc(Cl)c1C)C2=O (configuration not stated)	-5%	.	.	.	.	.	.
Cc1cccc(C)c1NC(=O)CNC(=O)CSc1nc(Cc2ccccc2)c(C)[nH]1	10%	.	.	.	.	.	.
O=c1cc(-c2ccccc2)c2ccc(O)c(CN3CCCCC3)c2o1	?	0%	?	?	-21%	2%	.
O=C(Nc1ccc(F)cc1)c1sc2cc(C(F)(F)F)cnc2c1-c1cccs1	0%	-3%	-9%	?	63%	-1%	-14%
O=C(NC1CCCCC1)C(c1cccc2ccccc12)n1c(=O)c(-c2cc3ccccc3[nH]2)nc2ccccc21 (configuration not stated)	-70%	.	.	.	41%	.	6%
CCN(CC(=O)Nc1c(F)cccc1F)C(=O)Cc1csc(-c2ccc(OC)c(OC)c2)n1	2%	-12%	-1%	0%	3.2µM*	-2%[0.505 µM]	12µM*
CCn1c2c(c(=O)n1Cc1ccccc1)CCN(C(=O)C(C)C)C2	26%[176 µM]	.	.	.	.	.	.
CCOC(=O)N1CCN(S(=O)(=O)c2ccc(C(=O)Nc3nc4ccccc4s3)cc2)CC1	9%	0%	7%	3%	116%	4%	?
CCOc1ccc(S(=O)(=O)Nc2ccc(C(=O)N3CC(C)OC(C)C3)cc2)cc1 (configuration not stated)	8%	-6%	0%	-5%	5.6µM*	.	0%
O=C(Nc1ccc2ccccc2c1)C(c1ccccc1F)n1c(=O)c(-c2cc3ccccc3[nH]2)nc2ccccc21 (configuration not stated)	-30%	.	.	.	54%	.	6%
O=C(NCc1cccc(F)c1)c1ccc(NC(=O)c2nsc3ccccc23)cc1	4%	.	.	.	36%	0%	?
Cc1ccc2oc(-c3cccc(NC(=O)c4cccc5c(Cl)cccc45)c3)nc2c1	-18%	.	.	.	-19%	10%	.
Cc1cccc(C(=O)N2CCN(c3ncnc4c3cnn4-c3ccccc3)CC2)c1	138%	-2%	-13%	2%	116%	2%	-5%
SMILES	ALOX12 inh	TSG101-PTAP inh	Rango release inh	Rango-impB inh	ClpP mod	TDP1 block	ClpP inh valid
COc1ccc(C(=O)Nc2ccc(N3CCOCC3)cc2)cc1S(=O)(=O)NC1CCCC1	-8%	-8%	11%	2%	8.9µM*	2%	-1%
COC(=O)c1[nH]c2ccccc2c1NC(=O)CN1CCCC(C)C1 (configuration not stated)	2%	.	.	.	.	.	.
COc1ccc(-c2nn(-c3ccccc3)cc2/C=N/NC(=O)c2ccc3c(c2)OCO3)cc1	.	.	.	.	.	0%	.
COc1cccc(CCC(=O)N2C[C@@H](CO)[C@H](c3ccccn3)C2)c1	-9%	.	.	.	.	.	.
O=C(NCc1nc2ccccc2[nH]1)c1cccc(Cl)c1	16%	.	.	.	-2%	5%	.
O=C(Cn1cc(SCc2ccc(Cl)cc2)c2ccccc21)N1CCOCC1	?	-5%	-14%	-5%	0%	8%	.
NS(=O)(=O)c1ccc(N/N=C/c2ccccc2I)c([N+](=O)[O-])c1	53%	.	.	.	.	.	.
COC(=O)C1(C(=O)/C=C/c2ccc(Cl)cc2)CCCCC1	-17%	.	.	.	.	.	.
O=C(O)c1ccccc1NC(c1ccccc1)c1ccc2cccnc2c1O (configuration not stated)	18µM*	-4%	-6%	2%	150%	.	?
COc1ncc2nc(-c3cn(C)c4ccccc34)c(=O)n(Cc3ccc(F)cc3)c2n1	0%	.	.	.	.	.	.
COc1ccccc1NC(=O)c1ccc(COc2ccc3c(c2)CCC3)cc1	3%	-1%	10%	0%	219%	1%	-19%
Cn1c(=O)c2c(nc(NCCN3CCOCC3)n2Cc2cccc(F)c2)n(C)c1=O	-11%	.	.	.	.	.	.
O=C(CCn1nnc2ccccc21)N1CCN(c2ccccc2)CC1	-23%	-3%	3%	0%	60%	-2%	-1%
CCCN(CC(=O)Nc1ccccc1C)C(=O)c1cc(C)oc1C	69%	-6%	-2%	3%	-1%	0%	.
